Screening data deposited in PubChem BioAssay by NMMLSC.
This is a sample that favours compounds with a hit; in the whole collection about 0.93% have one here.
AGP1 TOR yeast = alters AGP1-GFP fluorescence in TOR pathway yeast screen; S. cerevisiae AGP1-GFP multiplex flow cytometry, 3 h; GFP as percent of DMSO wells; GFP response vs DMSO, % at 10 µM; 0.02% of 320,000 active;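 active = GFP response relative to DMSO above a set limit, near screen average plus 3 SD, cut at about 150% in these data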;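 note: median GFP channel fluorescence of the gated AGP1 strain per well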
MEP2 TOR yeast = alters MEP2-GFP fluorescence in TOR pathway yeast screen; AID 2016; GFP response vs DMSO, % at 10 µM; 0.51% of 330,000 active; S. cerevisiae MEP2-GFP strain, flow cytometry GFP, 3 h; 100% = DMSO control level;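 active = GFP response versus DMSO above a set limit, roughly screen mean plus 3 SD, cut at about 180% in these data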;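 note: median GFP fluorescence of the barcode-gated MEP2-GFP cells per well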
LAP4-GFP MLPCN = alters LAP4-GFP fluorescence in TOR pathway yeast screen; S. cerevisiae LAP4-GFP multiplex, flow cytometry GFP, 3 h; median GFP as percent of DMSO wells; GFP response vs DMSO, % at 10 µM; 0.34% of 320,000 active;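 active = GFP response vs DMSO above a set limit, about the screen mean plus 3 SD, cut at about 150% in these data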
CIT2-GFP yeast = modulators of TOR pathway CIT2-GFP in S. cerevisiae; S. cerevisiae CIT2-GFP strain, flow cytometry, 3 h; 100 means same as DMSO wells; GFP response vs DMSO, % at 10 µM; 0.065% of 320,000 active; AID 2029;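 active = GFP response relative to DMSO above a set limit, near the screen mean plus 3 SD, cut at about 150% in these data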;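 note: ratio of well median GFP fluorescence to mean of DMSO wells on the plate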
RPL19A TOR yeast = yeast TOR pathway RPL19A-GFP modulation; S. cerevisiae RPL19A-GFP strain, flow cytometry, 3 h; hits give low values; percent response vs DMSO, % at 10 µM; 0.3% of 330,000 active; AID 2025;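 active = percent response vs DMSO below 50%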;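 note: median channel GFP fluorescence of the barcoded RPL19A-GFP strain; lower means less RPL19A-GFP as with rapamycin TOR inhibition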
LAP4 cherry2 = reconfirmed LAP4-GFP TOR pathway modulator in yeast. shares compounds with LAP4-GFP MLPCN. S. cerevisiae LAP4-GFP strain, flow cytometry GFP, 3 h. GFP response vs DMSO, % at 10 µM. 20% of 590 active. AID 2621;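 active = GFP signal as percent of the solvent control above about 150%, meaning raised reporter expression, limit read from the data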
MEP2 cherry2 = second confirmation of modulators of TOR reporter MEP2-GFP in yeast. shares compounds with LAP4-GFP MLPCN. S. cerevisiae MEP2-GFP strain, flow cytometry GFP, 3 h. GFP response vs DMSO, % at 10 µM. 10% of 590 active. AID 2622;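 active = GFP signal above 150% of the solvent control wells, that is a rise of more than half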;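 note: median channel GFP fluorescence of all gated yeast cells per well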
RPL19A-GFP pick2 = reconfirmed modulator of RPL19A-GFP TOR reporter in yeast; shares compounds with LAP4-GFP MLPCN; S. cerevisiae RPL19A-GFP strain, flow cytometry GFP, 3 h; hits give low values; 100% means same as DMSO wells; GFP response vs DMSO, % at 10 µM; 3% of 590 active; AID 2623;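 active = under 65% GFP response relative to DMSO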;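 note: median GFP channel fluorescence per well over the all cells gate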
CIT2 GFP CP2 = second confirmation of modulators of TOR reporter CIT2-GFP in yeast; shares compounds with LAP4-GFP MLPCN; AID 2624; 8% of 590 active; S. cerevisiae CIT2-GFP strain, flow cytometry GFP, 3 h; DMSO control wells read 100%; GFP response vs DMSO, % at 10 µM;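 active = GFP response vs DMSO above about 150%, limit read from the data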;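 note: median green fluorescence per well over all gated yeast cells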
AGP1-GFP pick2 = yeast AGP1-GFP TOR reporter modulation, second cherry pick; AID 2643; S. cerevisiae AGP1-GFP strain, flow cytometry GFP, 3 h; shares compounds with LAP4-GFP MLPCN; 590 tested, under 10 active; percent response vs DMSO, % at 10 µM;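 active = over 150 percent of DMSO response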;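 note: median GFP channel fluorescence over all cells without mother daughter split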
s288c autofluor = yeast s288c autofluorescence artifact, counter-screen; shares compounds with LAP4-GFP MLPCN; S. cerevisiae s288c, 520 nm autofluorescence, flow cytometry, 3 h; hits give high values; zero means same as solvent-only cells; fluorescence change (kMESF span) at 33 µM; 610 tested, under 10 active; AID 2757;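 active = fluorescence span over the dose series, or activity score, above about 33, limit read from the data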
Yeast autofl DR = TOR screen hit shows autofluorescence in yeast s288c. fluorescence change (span) at 33 µM. AID 488829. 110 tested, under 10 active. shares compounds with LAP4-GFP MLPCN. S. cerevisiae s288c parental, compound autofluorescence, flow cytometry, 3 h;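 active = fluorescence change span, or the activity score built from it, above 25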
TORC1 bypass = stops wildtype yeast growth while TORC1 bypass cells still grow. shares compounds with LAP4-GFP MLPCN. S. cerevisiae BY4741 spot growth rating, 48-72 h; hits give low values. growth rating (0-3) at 30 µM. 120 tested, under 10 active. AID 504456;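 active = growth rating at most 1 for wild type yeast while the TORC1 bypass strain still grows fully, rated 3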
Hits are given with their value; n = inactive; u = inconclusive; x = not tested or not shown; + = active, no number.

SMILES	AGP1 TOR yeast	MEP2 TOR yeast	LAP4-GFP MLPCN	CIT2-GFP yeast	RPL19A TOR yeast	others
CN(C)S(=O)(=O)c1ccc(N2CCCC2)c(C(=O)NNC(=O)COc2cccc(F)c2)c1	n	n	n	n	n
CC(=O)c1ccc(OCc2cc(C(=O)N(C)CCOc3ccc(C)cc3)no2)cc1	n	n	n	n	n
O=C(/C=C/c1ccc(Br)cc1)NC(=S)NNC(=O)c1ccco1	n	n	n	n	n	LAP4 cherry2=n;MEP2 cherry2=n;RPL19A-GFP pick2=n;CIT2 GFP CP2=n;AGP1-GFP pick2=n;s288c autofluor=n
O=C1c2ccccc2C(=O)N1SC1CCCCC1	n	n	n	n	n	LAP4 cherry2=n;MEP2 cherry2=n;RPL19A-GFP pick2=n;CIT2 GFP CP2=n;AGP1-GFP pick2=n
On1nnc2c3ccccc3c3ccccc3c21	n	n	n	n	n
COc1ccc(Nc2cc(C(=O)NCCCOC(C)C)c3ccccc3n2)c(OC)c1	n	n	n	n	n
CN(CCc1ccccn1)C(=O)CCC1CCCN(C(=O)NC2CCCCC2)C1 (configuration not stated)	n	n	n	n	n
O=C1C(=O)N(c2nccs2)C(c2ccccc2F)/C1=C(\O)c1ccc2c(c1)OCCO2 (configuration not stated)	n	n	n	n	n
O=C(/C=C/c1ccccc1)NC(=S)NNC(=O)c1ccco1	n	n	n	n	n
CCOC(=O)C1CCN(C(=O)CNC(=O)c2nn(-c3ccc(OC)cc3OC)c(=O)c3ccccc23)CC1	n	n	n	n	n
O=C(c1ccc(Cl)cc1)N1CCC(O)(CSc2ccccc2)CC1	n	n	n	n	n	LAP4 cherry2=n;MEP2 cherry2=n;RPL19A-GFP pick2=n;CIT2 GFP CP2=n;AGP1-GFP pick2=n
COc1cccc(/C=C2\C(=O)N(c3cccc(C)c3)C(=O)c3ccccc32)c1	n	n	154	n	n	s288c autofluor=n
COc1ccc(NC(=O)CC(C)=O)c(OC)c1	x	x	x	x	x	LAP4 cherry2=n;MEP2 cherry2=n;RPL19A-GFP pick2=n;CIT2 GFP CP2=n;AGP1-GFP pick2=n
COc1ccc(C=C2C(=O)c3ccccc3C2=O)cc1O	n	n	n	n	n	LAP4 cherry2=n;MEP2 cherry2=n;RPL19A-GFP pick2=n;CIT2 GFP CP2=n;AGP1-GFP pick2=n;s288c autofluor=n
CCCn1c(SCC(=O)NC2CCCC2)nnc1-c1cccnc1	n	n	n	n	n
COC(=O)CNC(=O)Cn1nc(C)c([N+](=O)[O-])c1C	n	n	n	n	n
Cc1ccc(S(=O)(=O)/N=C(\Sc2ccccc2)c2ccccc2)cc1	n	n	173.6	n	n	s288c autofluor=n
CCOC(=O)c1sc(NC(=O)C(C)Sc2nnc(N)s2)nc1C (configuration not stated)	n	n	n	n	n
O=C(CN(CC1CCCO1)C(=O)CNS(=O)(=O)c1ccc(Cl)cc1)NC1CCCCC1 (configuration not stated)	n	n	n	n	n
O=C(Nc1ccccc1Cl)C(Cl)C(=O)c1ccccc1 (configuration not stated)	x	x	x	x	x	LAP4 cherry2=n;MEP2 cherry2=n;RPL19A-GFP pick2=n;CIT2 GFP CP2=n;AGP1-GFP pick2=n
CCC/C(C(=O)NCCO)=C1/c2ccccc2C(=O)N1c1ccccc1	n	n	n	n	n
Cc1oc2c(c(=O)c1C)C(=O)CC(c1ccccc1)C2 (configuration not stated)	n	n	n	n	n
Cc1cc(=O)oc2cc(NC(=O)c3ccccc3Cl)ccc12	n	n	n	n	n
Cc1cc(Cl)ccc1N(CC(=O)NCCSCc1ccco1)S(C)(=O)=O	n	n	n	n	n	LAP4 cherry2=n;MEP2 cherry2=n;RPL19A-GFP pick2=n;CIT2 GFP CP2=n;AGP1-GFP pick2=n
CC(C)C(=O)NC(c1cccs1)c1cc([N+](=O)[O-])c2cccnc2c1O (configuration not stated)	n	n	152.8	n	n	s288c autofluor=n
SMILES	AGP1 TOR yeast	MEP2 TOR yeast	LAP4-GFP MLPCN	CIT2-GFP yeast	RPL19A TOR yeast	others
Cc1[nH]c2ccccc2c1C(=O)COC(=O)c1ccc([N+](=O)[O-])s1	n	n	n	n	n	LAP4 cherry2=n;MEP2 cherry2=179.9;RPL19A-GFP pick2=n;CIT2 GFP CP2=n;AGP1-GFP pick2=n;s288c autofluor=n
O=C(O)c1ccc(Oc2c(C(F)(F)F)oc3cc(O)ccc3c2=O)cc1	n	n	n	n	n	LAP4 cherry2=n;MEP2 cherry2=n;RPL19A-GFP pick2=n;CIT2 GFP CP2=n;AGP1-GFP pick2=n
COc1ccccc1OCCCCCc1c(C)n[nH]c1C	n	n	n	n	n
CC(C)(C)c1ccc(-c2cnco2)cc1	u	u	n	n	n	LAP4 cherry2=n;MEP2 cherry2=n;RPL19A-GFP pick2=n;CIT2 GFP CP2=n;AGP1-GFP pick2=n
C=CCOc1cccc(C(=O)/C=C2/C(=O)Nc3ccccc32)c1	n	n	n	n	n	s288c autofluor=n
O=[N+]([O-])c1cccnc1S(=O)(=O)c1ccccc1	n	n	n	n	n
CCCCS(=O)(=O)/C=C\C1C2C=CC(C2)C1S(=O)(=O)CCCC (configuration not stated)	x	n	n	n	n
COc1ccc(/C=C/C(=O)c2cc(Br)ccc2O)cc1OC	n	n	n	n	n
COc1ccc(C(c2c(C)[nH]n(C(N)=S)c2=O)C(C#N)C#N)cc1 (configuration not stated)	n	n	335.3	n	n	s288c autofluor=n
Cc1oc2cc(O)ccc2c(=O)c1Oc1ccccc1	n	n	n	n	n
COc1ccccc1-c1cc2nc(C)c(CCC(=O)NC(C)CCc3ccco3)c(C)n2n1 (configuration not stated)	n	n	n	n	n
Cc1ccc(S(=O)(=O)Nc2ccc(C(OC(=O)c3ccccc3[N+](=O)[O-])(C(F)(F)F)C(F)(F)F)cc2)cc1	n	n	n	n	n
Nc1nc(Nc2ccccc2F)nc(Nc2cccc(F)c2)c1[N+](=O)[O-]	x	x	x	x	x	Yeast autofl DR=n;TORC1 bypass=n
O=C1NC(=O)C(=O)N1	n	n	n	n	n
